A short description of assay [1]: binders of probe aFSTL3 on microarray, primary screen, stem cell growth factor project, biochemical, small-molecule microarray, fluorescence 635/667 (AID 1064).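 Also: measures binding of the biotinylated anti-FSTL3 antibody to printed compounds.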 To be noted: higher = more signal.
Assay [2] can be described thus: binders from COS7 lysate, DM2A8 probe, primary screen, torsin A project, cell lysate, small-molecule microarray, fluorescence 635/667 (AID 1065). The note with it: higher = more signal, COS7 lysate expressing mutant human TOR1A.
Assay [3] in a line: binders of probe aFGF2 on microarray, primary screen, stem cell growth factor project, biochemical, small-molecule microarray, fluorescence 635/667 (AID 1067).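 Also: measures binding of biotinylated aFGF2 protein to printed compounds on slides; z-score merges feature fluorescence and signal-to-noise across triplicate slides.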 To be noted: higher = more signal.
Assay [4] in a line: binders of probe aFGF10 on microarray, primary screen, stem cell growth factor project, biochemical, small-molecule microarray, fluorescence 635/667 (AID 1071).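 Also: score merges 667 nm spot intensity and signal to noise from triplicate slides.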 To be noted: higher = more signal.
For assay [5], the target named is Neurogenic locus notch homolog protein 2 (Homo sapiens) (UniProt Q04721). Briefly: Notch2 binders on small-molecule microarrays, primary screen, biochemical, small-molecule microarray, 635 nm fluorescence, stem cell growth factors (AID 1073). To be noted: Notch2 binding, higher = more signal.
For assay [6], the target named is Pro-neuregulin-1, membrane-bound isoform (Homo sapiens) (UniProt Q02297). The assay is described as follows: NRG1 binders on small-molecule microarrays, primary screen, psychiatric disease protein project, biochemical, small-molecule microarray, fluorescence 635/667 (AID 1075).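 Also: score combines 667 nm spot fluorescence with signal to noise.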 To be noted: NRG1 binding, 635 nm fluorescence, higher = more signal.
In assay [7] the test system is Neuregulin-1 EGF-like domain. The assay is described as follows: binders of neuregulin-1 EGF-like domain, primary screen, biochemical, small-molecule microarray, 635 nm fluorescence (AID 1081).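 Also: binding of the protein to compounds printed on small-molecule microarray slides.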 To be noted: small-molecule microarray binding, higher = more signal.
Assay [8] in a line: FRG1 promoter luciferase signal modulators, primary screen, FRG1 inhibition for FSHD, cell-based, C2C12 myotubes, firefly/Renilla luciferase, luminescence (AID 1084). The note with it: higher = more signal, called active from +8 up or from −8 down.
Assay [9] can be described thus: binders of probe aFST on microarray, primary screen, stem cell growth factor project, biochemical, small-molecule microarray, fluorescence 635/667 (AID 1086).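 Also: score merges 667 nm fluorescence with signal-to-noise of each printed compound spot.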 The note with it: higher = more signal.
A short description of assay [10]: binders of probe aHhip on microarray, primary screen, stem cell growth factor project, biochemical, small-molecule microarray, fluorescence 635/667 (AID 1087).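 Also: score merges spot fluorescence at 667nm with spot signal to noise ratio.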 The note with it: higher = more signal.

The values that follow come from PubChem BioAssay.

Each structure is given as a SMILES string. Calls of active or inactive are those of the source.

Neurogenic locus notch homolog protein 2 (Homo sapiens), sequence (Q04721 whole entry, looked up, canonical isoform): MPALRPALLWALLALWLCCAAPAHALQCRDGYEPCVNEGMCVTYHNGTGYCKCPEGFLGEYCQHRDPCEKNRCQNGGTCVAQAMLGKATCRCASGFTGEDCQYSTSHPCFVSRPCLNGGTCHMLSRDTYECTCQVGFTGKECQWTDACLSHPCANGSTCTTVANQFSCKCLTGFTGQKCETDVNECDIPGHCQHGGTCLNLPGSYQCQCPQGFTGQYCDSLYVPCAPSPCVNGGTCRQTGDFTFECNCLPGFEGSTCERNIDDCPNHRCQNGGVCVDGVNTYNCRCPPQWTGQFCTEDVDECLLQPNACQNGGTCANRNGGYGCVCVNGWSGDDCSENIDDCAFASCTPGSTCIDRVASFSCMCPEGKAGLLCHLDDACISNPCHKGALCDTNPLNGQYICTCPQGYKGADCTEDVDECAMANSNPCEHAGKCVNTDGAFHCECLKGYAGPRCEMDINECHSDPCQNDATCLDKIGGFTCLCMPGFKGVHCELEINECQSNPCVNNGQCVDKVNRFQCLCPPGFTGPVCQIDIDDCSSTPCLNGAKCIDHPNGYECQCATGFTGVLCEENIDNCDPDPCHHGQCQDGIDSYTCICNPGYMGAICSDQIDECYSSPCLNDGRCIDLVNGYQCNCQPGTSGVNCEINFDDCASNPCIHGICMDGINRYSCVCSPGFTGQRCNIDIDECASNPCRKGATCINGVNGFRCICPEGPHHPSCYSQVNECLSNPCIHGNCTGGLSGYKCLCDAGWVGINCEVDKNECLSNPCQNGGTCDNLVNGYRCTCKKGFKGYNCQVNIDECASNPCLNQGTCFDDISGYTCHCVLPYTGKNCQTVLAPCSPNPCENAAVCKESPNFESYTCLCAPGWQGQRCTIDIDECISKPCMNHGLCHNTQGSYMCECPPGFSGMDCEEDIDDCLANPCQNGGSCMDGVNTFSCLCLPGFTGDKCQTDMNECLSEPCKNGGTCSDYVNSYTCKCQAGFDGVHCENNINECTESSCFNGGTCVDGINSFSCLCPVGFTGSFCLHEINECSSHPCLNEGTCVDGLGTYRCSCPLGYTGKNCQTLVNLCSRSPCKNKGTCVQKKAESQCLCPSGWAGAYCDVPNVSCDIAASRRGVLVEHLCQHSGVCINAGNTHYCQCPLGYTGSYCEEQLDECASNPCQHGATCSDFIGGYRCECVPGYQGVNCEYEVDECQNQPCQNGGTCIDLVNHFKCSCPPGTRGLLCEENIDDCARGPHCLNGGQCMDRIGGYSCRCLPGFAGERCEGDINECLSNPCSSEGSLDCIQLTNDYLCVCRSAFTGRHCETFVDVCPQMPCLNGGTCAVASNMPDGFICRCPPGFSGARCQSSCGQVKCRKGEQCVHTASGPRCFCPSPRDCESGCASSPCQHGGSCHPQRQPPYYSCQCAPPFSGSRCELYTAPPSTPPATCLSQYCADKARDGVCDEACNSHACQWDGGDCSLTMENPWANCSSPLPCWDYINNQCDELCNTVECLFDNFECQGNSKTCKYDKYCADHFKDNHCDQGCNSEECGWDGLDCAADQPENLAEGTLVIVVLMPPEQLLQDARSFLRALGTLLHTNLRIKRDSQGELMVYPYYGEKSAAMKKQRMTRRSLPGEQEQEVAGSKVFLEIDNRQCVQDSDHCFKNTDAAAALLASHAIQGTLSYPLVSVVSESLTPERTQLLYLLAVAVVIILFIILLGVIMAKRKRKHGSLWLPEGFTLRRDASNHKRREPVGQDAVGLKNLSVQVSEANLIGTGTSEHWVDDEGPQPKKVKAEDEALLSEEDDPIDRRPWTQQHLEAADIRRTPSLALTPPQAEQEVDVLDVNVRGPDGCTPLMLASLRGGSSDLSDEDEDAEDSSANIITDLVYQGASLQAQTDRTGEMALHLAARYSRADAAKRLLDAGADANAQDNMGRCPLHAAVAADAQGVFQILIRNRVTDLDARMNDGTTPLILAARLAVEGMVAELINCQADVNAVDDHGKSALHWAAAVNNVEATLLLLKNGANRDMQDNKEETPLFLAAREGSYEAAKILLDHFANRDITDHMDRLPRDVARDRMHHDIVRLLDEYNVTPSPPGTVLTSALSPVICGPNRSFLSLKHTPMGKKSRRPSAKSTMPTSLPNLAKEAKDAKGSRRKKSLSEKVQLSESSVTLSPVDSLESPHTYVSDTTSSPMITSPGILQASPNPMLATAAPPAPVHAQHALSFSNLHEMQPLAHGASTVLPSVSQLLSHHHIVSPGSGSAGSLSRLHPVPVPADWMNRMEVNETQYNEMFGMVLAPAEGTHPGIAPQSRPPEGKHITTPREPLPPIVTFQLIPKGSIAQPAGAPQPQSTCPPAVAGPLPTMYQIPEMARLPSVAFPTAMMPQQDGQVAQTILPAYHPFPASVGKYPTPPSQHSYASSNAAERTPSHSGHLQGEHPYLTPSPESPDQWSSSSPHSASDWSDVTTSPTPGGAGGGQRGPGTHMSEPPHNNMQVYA
Pro-neuregulin-1, membrane-bound isoform (Homo sapiens), sequence (Q02297 whole entry, looked up, the tested form may be a part, canonical isoform): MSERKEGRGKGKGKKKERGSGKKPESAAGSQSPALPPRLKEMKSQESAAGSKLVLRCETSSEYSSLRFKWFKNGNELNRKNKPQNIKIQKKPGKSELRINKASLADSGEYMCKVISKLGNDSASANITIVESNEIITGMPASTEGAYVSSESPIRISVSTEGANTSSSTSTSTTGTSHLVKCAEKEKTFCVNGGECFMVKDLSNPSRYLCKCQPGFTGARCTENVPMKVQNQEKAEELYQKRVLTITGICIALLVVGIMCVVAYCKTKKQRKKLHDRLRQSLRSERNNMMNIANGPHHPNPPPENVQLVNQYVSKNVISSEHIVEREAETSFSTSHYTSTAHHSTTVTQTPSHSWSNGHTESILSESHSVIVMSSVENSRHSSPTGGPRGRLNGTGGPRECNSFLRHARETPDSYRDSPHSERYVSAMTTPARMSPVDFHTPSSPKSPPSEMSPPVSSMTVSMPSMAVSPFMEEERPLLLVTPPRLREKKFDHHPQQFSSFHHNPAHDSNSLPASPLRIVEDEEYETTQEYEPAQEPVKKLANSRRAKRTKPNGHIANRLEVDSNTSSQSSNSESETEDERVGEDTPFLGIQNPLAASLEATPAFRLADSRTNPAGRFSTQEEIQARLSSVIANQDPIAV

Consider `O=c1cccc(-c2ccccc2)o1`, for which the composite z-score in assay [1] is -0.0048; in assay [2] it was -0.313; in assay [3] it was -0.0996; in [4], 0.062; in [5], 0.197; in assay [6], -0.356. Moreover, the composite z-score in [7] was 0.811; in assay [9] it was -0.0103; in assay [10], 0.113. For the same molecule, the z-score in [8] was 2.03 (inactive).

Turning to `CC(C)C(O)C1C=CC2C(=O)N(C)C(=O)C2N1N1CCCCC1` (stereo not given), the composite z-score is -0.201 in [1]; -0.145 in assay [2]; -0.0412 in assay [3]; 0.651 in assay [4]; 1.51 in assay [5]; 0.856 in assay [6]. For the same molecule, the composite z-score is 1.24 in assay [7], 0.772 in assay [9] and -0.0391 in assay [10]. The z-score in assay [8] was 0.554 (inactive).

Turning to `CN1C(=O)C2C(C1=O)C1C=C(c3ccc(CO)cc3)C2C(C2CC2)N1Cc1sc2ccccc2c1Cl` (stereo not given), the composite z-score was 0.0497 in assay [1]; 1.17 in [2]; 0.0311 in [3]; 1.02 in assay [4]; 1.68 in [5]; 1.41 in [6]. In addition, the composite z-score turned out to be 0.866 in assay [7], 0.391 in assay [9] and 0.2 in assay [10]. Further, the z-score in assay [8] is -2.04 (inactive).

As for `COC(=O)[C@@]1(Cc2ccc(F)cc2)[C@H]2c3cc(C(=O)N(C)C)n(CCCNc4ccc(C(F)(F)F)cc4Cl)c3C[C@H]2CN1C(=O)c1ccccc1`, the composite z-score in [1] came out at 0.785; in assay [2] it was 0.34; in assay [3] it was 0.311; in [4], 0.754; in assay [5], 1.75; in assay [6], 1.16. Also, the composite z-score in assay [7] is 1.27; in assay [9], 1.55; in [10], -0.114. In addition, the z-score in assay [8] was 0.452 (inactive).

On to `COCCOC(=O)N1C(=O)[C@@]2(c3cc(C#Cc4ccc(OC)cc4)ccc31)[C@H](c1ccc(OCCO)cc1)N1[C@H](c3ccccc3)[C@H](c3ccccc3)OC(=O)[C@H]1[C@@H]2C(=O)N1CCc2cc(OC)c(OC)cc2C1`, for which the composite z-score was -0.327 in [1]; 0.514 in assay [2]; 0.0051 in assay [3]; 0.214 in assay [4]; 0.871 in assay [5]; 0.424 in [6]. The composite z-score in assay [7] was found to be 0.981; in assay [9], 0.225; in assay [10], 0.232. Moreover, in assay [8], the z-score is -0.948 (inactive).

Consider `COC(=O)[C@@]1(Cc2ccc(OC)cc2)[C@H]2c3cc(C(=O)N(C)C)n(CCSCCO)c3C[C@H]2CN1C(=O)c1ccccc1`, for which the composite z-score is 0.172 in assay [1]; -0.233 in assay [2]; 0.164 in assay [3]; 0.979 in assay [4]; 1.61 in assay [5]; 1.47 in assay [6]. The results for the composite z-score in assay [7], in assay [9] and in [10] were 1.22, 0.547 and -0.04, respectively. For the same molecule, in [8], the z-score was -1.35 (inactive).

With `COc1ccc([Si](C)(C)[C@@H]2[C@@H](CCO)O[C@]3(C(=O)N(Cc4ccccc4)c4ccc(N(C=O)c5ccccc5)cc43)[C@H]2C)cc1`, the composite z-score in [1] was -0.106; in [2], 0.255; in assay [3], -0.133; in assay [4], 0.465; in assay [5] it was 0.154; in [6] it was 0.359. The composite z-score in assay [7] was 0.979; in [9] it was -0.176; in assay [10], -0.236. Further, the z-score in assay [8] was -2.04 (inactive).

For `CC(C)[C@H]1COC(=O)N1C(=O)[C@H]1[C@@H](c2ccccc2)N(c2ccccc2)O[C@@H]1C`, the composite z-score in assay [1] is -0.385; in assay [2] it was 0.182; in assay [3] it was -0.204; in assay [4], 0.488; in [5], 1.14; in [6], 0.182. Further, the values for the composite z-score in assay [7], in assay [9] and in assay [10] were 0.974, 0.301 and -0.367, respectively. The z-score in assay [8] was -0.803 (inactive).

With `C=CC[C@@]1(C(=O)OC)N=C(c2ccc(OCCCO)cc2)O[C@@H]1c1ccccc1CN=[N+]=[N-]`, the composite z-score was 0.0729 in assay [1]; 0.0269 in [2]; -0.116 in [3]; -0.438 in [4]; 0.406 in [5]; 0.482 in assay [6]. Besides, the composite z-score is 1.1 in assay [7], 0.166 in [9] and -0.199 in [10]. Moreover, the z-score in [8] was -0.484 (inactive).

On to `CN1C(=O)C2C=CC(C(O)C=Cc3ccc([N+](=O)[O-])cc3)N(N3CCCCC3)C2C1=O` (stereo not given), for which the composite z-score in assay [1] stood at 1.79; in assay [2], 1.62; in assay [3] it was 0.556; in [4], 1.11; in [5], 1.69; in assay [6] it was 1.69. The composite z-score in [7] came out at 0.932; in assay [9], 2.23; in assay [10], 0.217. Also, the z-score in assay [8] was 4.21 (inactive).

For `[N-]=[N+]=NCc1ccccc1C[C@]1(C(=O)NCC(O)CO)COC(c2ccc(OCCCO)cc2)=N1` (stereo not given in full), the composite z-score in [1] was 1.11; in [2] it was 2.19; in assay [3], -0.033; in assay [4], -0.329; in [5], 0.7; in assay [6] it was 1. Besides, the composite z-score is 0.691 in assay [7], 1.1 in [9] and -0.318 in assay [10]. In assay [8], the z-score was -1.03 (inactive).

Take `C[n+]1ccc2ccc(O)cc2c1`: the composite z-score in assay [1] is -0.201; in [2], 1.46; in assay [3], -0.081; in assay [4], 0.0493; in assay [5], 0.12; in assay [6], 0.615. Further, the composite z-score in assay [7] is 0.767; in [9], -0.173; in assay [10], -0.0994. In [8], the z-score was 1.53 (inactive).

As for `O=C1O[C@H](c2ccccc2)[C@H](c2ccccc2)N2[C@H]1[C@@H](C(=O)NC[C@H](O)c1ccccc1)[C@]1(C(=O)Nc3ccc(C#CC4(O)CCCCCC4)cc31)[C@H]2c1ccccc1OCCO`, the composite z-score is -0.267 in [1]; 0.444 in assay [2]; -0.136 in assay [3]; 0.566 in assay [4]; 0.967 in assay [5]; 0.911 in assay [6]. Also, the composite z-score in assay [7] was 1.12; in assay [9], 0.0026; in [10], -0.0645. Besides, in [8], the z-score was -0.369 (inactive).
